This is a sample that favours compounds with a hit; in the whole collection about 3.4% have one here.
GPR151 ag = activators of human GPR151, primary screen, cell-based, PathHunter beta-arrestin, luminescence | G-protein coupled receptor 151 (Homo sapiens), Q8TDV0 | PathHunter beta-arrestin GPR151 cells | activation, % at 11.2 µM | actives 1% (n = 650,000); in the data active = activation above about 4.9%
TEAD-YAP inh = TEAD-YAP interaction inhibition, primary screen, TEAD-YAP interaction inhibitor project, luminescence, HEK-TIYL cells; TEAD-Gal4/YAP UAS-luciferase luminescence; AID 1259422, 2018; actives 1.4% (n = 640,000); inhibition, % at 9.12 µM; in the data active = inhibition above about 32%
FBW7 activator = FBW7 E3 ligase activators, primary screen, biochemical, AlphaScreen, human. normalized activity (activation), % at 26.1 µM. actives 0.13% (n = 650,000). F-box/WD repeat-containing protein 7 (Homo sapiens), Q969H0. AlphaScreen FBW7–phospho-cyclin E peptide binding, activator screen; in the data active = normalized activity above about 1.9%;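 note: purified mutant Fbw7 with reduced substrate affinity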
MITF inh = MITF inhibitors, primary screen, biochemical, AlphaScreen, human; Microphthalmia-associated transcription factor (Homo sapiens), O75030; AlphaScreen MITF homodimerization, bead proximity signal; actives 0.91% (n = 650,000); inhibition, % at 2.6 µM; in the data active = inhibition above about 50%
Target sequence (O75030 whole entry, looked up): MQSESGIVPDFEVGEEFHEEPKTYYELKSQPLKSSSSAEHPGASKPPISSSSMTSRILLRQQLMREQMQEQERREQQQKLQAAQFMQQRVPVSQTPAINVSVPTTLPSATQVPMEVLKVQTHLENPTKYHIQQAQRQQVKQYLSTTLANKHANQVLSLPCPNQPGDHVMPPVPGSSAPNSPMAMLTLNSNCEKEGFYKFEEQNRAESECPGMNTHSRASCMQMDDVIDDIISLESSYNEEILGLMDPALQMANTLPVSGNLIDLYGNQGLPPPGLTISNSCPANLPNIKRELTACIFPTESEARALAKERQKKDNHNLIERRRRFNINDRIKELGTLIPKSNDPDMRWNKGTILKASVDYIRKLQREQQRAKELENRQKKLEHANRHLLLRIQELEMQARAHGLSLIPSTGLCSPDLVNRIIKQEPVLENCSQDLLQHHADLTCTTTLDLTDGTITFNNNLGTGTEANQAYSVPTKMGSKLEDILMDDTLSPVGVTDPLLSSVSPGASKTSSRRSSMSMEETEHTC
Of the large screens only hits and unclear results are named; the others gave an inactive call.

CCOc1ccc(/C=N/NC(=O)C(=O)NC(C)c2ccccc2)cc1 (stereo not drawn)	none
COc1ccc(/C=C\C(=O)Nc2c3c(nn2-c2cccc(Cl)c2)CSC3)cc1OC	none
c1ccc2c(c1)CCN(c1nccc(Nc3ccc(N4CCOCC4)cc3)n1)C2	TEAD-YAP inh 40.5
Cc1c(-c2cccc(NC(=O)CCc3ccccc3)c2)nc2ncccn12	none
CCSc1nc(-c2ccccc2)c(NC(=O)c2ccco2)s1	FBW7 activator 1.9
CCNc1nc(Oc2ccc(=O)[nH]n2)nc(SC)n1	none
Oc1cccc(-c2cnn3c(NCc4ccco4)ccnc23)c1	TEAD-YAP inh 89
O=c1oc2cc(O)ccc2cc1-c1ccc(Cl)cc1	TEAD-YAP inh 42.1
O=C1CCCN1CCCNc1nc(NCCCN2CCCC2=O)c2ncn(-c3ccsc3)c2n1	TEAD-YAP inh 39
Cc1cc(S(=O)(=O)ON2C(=O)c3ccccc3C2=O)ccc1F	none
Cc1ccc(NC(=O)Cn2ncc3c(=O)oc4ccccc4c32)cc1F	none
Cc1ccc(/C=C2\SC(=S)N(CCCC(=O)OCCN(C)C)C2=O)cc1	TEAD-YAP inh 93
COCC(=O)NCc1ccc(Cl)cc1	none
CCCOc1ccc(C(CC(=O)O)NC(=O)c2ccc(OC)cc2OC)cc1 (stereo not drawn)	none
COc1cc(C(=O)N/N=C/c2ccc(OC)c(OC)c2C(=O)O)cc(OC)c1OC	TEAD-YAP inh 67
CC(=O)N1CCc2cc(Br)cc(S(=O)(=O)NCc3cccnc3)c21	none
Cc1cc(C)c2nc3nc(C)c(C)cc3c(N)c2c1	TEAD-YAP inh 81
N/C(=N\N=C/c1ccc(O)cc1)c1ccccn1	TEAD-YAP inh 92.5
CCCSc1nnc2c(n1)OC(c1ccc(F)cc1)Nc1ccccc1-2 (stereo not drawn)	none
Cc1ccc(S(=O)(=O)NC[C@@H]2CC3C=CC2C3)cc1 (stereo partly drawn)	none
CCCN1CCc2nc(NC(=O)c3sc4ccccc4c3Cl)sc2C1	TEAD-YAP inh 34
CN1/C(=C/C(=C/c2sc3ccccc3[n+]2C)C2CCC2)Sc2ccccc21	TEAD-YAP inh 72
Clc1nc(Cl)nc(Nc2ccccc2)n1	FBW7 activator 2.2
Nc1nc(N2CCOCC2)nc2c1ncn2-c1ccsc1	TEAD-YAP inh 42
COc1ccccc1NC(=O)N1CCC(Oc2ccc(-c3ccc(N(C)C)nc3)cc2)CC1	TEAD-YAP inh 35
O=C(CCN1C(=O)C2C3CCC(C3)C2C1=O)N1CCn2c(nnc2C2CC2)C1 (stereo not drawn)	none
O=C(/C=C\c1ccco1)Nc1cc([N+](=O)[O-])ccc1F	TEAD-YAP inh 60
Cc1cc(-c2nc3ccccc3s2)ccc1N	TEAD-YAP inh 81.0
c1ccc(OCCSc2nnc3sc4ccccc4n23)cc1	TEAD-YAP inh 71.2
COc1ccc(OC)c(/C=N/NC(=O)c2[nH]ncc2Br)c1	none
Cc1cc(/C=N/Nc2ncnc(N)c2[N+](=O)[O-])c(C)n1-c1ccccc1	TEAD-YAP inh 83
CCOC(=O)c1ccc2ccccc2c1-c1c(C(=O)OCC)ccc2ccccc12	none
Nc1c[n+]2c(n1-c1ccc(Br)cc1)CCCCC2	none
CCC(C)Nc1nc(NC(C)C)nc(Nn2cnnc2)n1 (stereo not drawn)	none
Cn1cc(-c2ccc3cnc(Nc4ccc(N5CCOCC5)nc4)nc3c2Cl)cn1	TEAD-YAP inh 51
O=C(NCc1nc2ccccc2[nH]1)c1ccnc(N2CCc3ccccc3C2)c1	none
Cc1ccccc1NC(=O)c1cc(Cl)ccc1O	TEAD-YAP inh 42
CCOc1cc(C=O)ccc1OCCN1CCOCC1	none
Cc1oc(C(=O)N2c3ccccc3CC2C)cc1S(=O)(=O)N(C)C (stereo not drawn)	TEAD-YAP inh 49
O=C1/C(=C/c2cccnc2)CCC/C1=C\c1cccnc1	TEAD-YAP inh 87
O=C(c1ccccc1)N1CCN(C(=O)c2ccncc2)CC1	none
O=C(N[C@H]1C[C@H]2C(=O)N[C@@H](COCc3ccccc3)C(=O)N2C1)c1cc(F)ccc1F	none
O=C(CC(Sc1cccc2cccnc12)c1ccc(OC(F)F)cc1)c1ccco1 (stereo not drawn)	TEAD-YAP inh 51
CC(C)OCc1cc(CN2CCN(C)CC2)c(O)c2ncccc12	MITF inh 94
CCOC(=O)c1cc2c3c(c1)C1C=CCC1C(c1ccc(F)cc1)N3CC1CC=CC21 (stereo not drawn)	none
O=C(CCc1ccccc1)NN1C(=O)CCC1=O	none
Cc1ccc(/C=C2\SC(=S)N(CCCC(=O)Nc3cccnc3)C2=O)cc1	TEAD-YAP inh 33.6
Cn1c(=O)c(-c2ccccc2[N+](=O)[O-])c(Cl)c2ccccc21	none
CCCNc1ccnc2c(-c3cccc(C(=O)O)c3)cnn12	TEAD-YAP inh 103
CNC(=O)C(C)n1sc2ccccc2c1=O (stereo not drawn)	none
Cc1cc2nc(-c3cc(NC(=O)c4cccc(Br)c4)ccc3O)oc2cc1C	none
CN(CCO)C1CCc2c(sc3ncn(CC4CCCCC4)c(=O)c23)C1 (stereo not drawn)	TEAD-YAP inh 49
O=C(O)C1Nc2ccc(OC(F)(F)F)cc2C2C=CCC12 (stereo not drawn)	MITF inh 75
COc1cccc(C(=O)N2CCN(Cc3ccccc3OC)CC2)c1	none
COc1ccc2oc(-c3ccccc3Cl)cc(=O)c2c1	TEAD-YAP inh 49, FBW7 activator 2.6
NC(=O)c1cccn1Cc1cccc(Cl)c1	none
CC(C)N(CCNc1nc(NCCCN2CCCC2=O)nc2c1ncn2-c1ccsc1)C(C)C	none
COC(=O)c1ccc(NC(=O)CNc2cc(Cl)ccc2OC)cc1	none
O=C(Cc1cnc2ncnn2c1)NCCN1Cc2ccccc2OC(c2ccsc2)C1 (stereo not drawn)	none
CC(C)S(=O)(=O)C1=NSC2=NC(=O)/C(=C\c3ccc([N+](=O)[O-])o3)C(=N)N21	MITF inh 53.2
CNC(=O)C(C)NC(=O)C1O[C@@H]2OC(C)(C)O[C@@H]2[C@H]2OC(C)(C)O[C@@H]12 (stereo partly drawn)	none
Cc1ccc(CN2CCNC(=O)C2CC(=O)NCc2cnn(C)c2)cc1 (stereo not drawn)	none
CC(=O)Oc1ccc(-c2csc(Nc3cccc(O)c3)n2)cc1	none
COc1ccc(C2SCCN2S(=O)(=O)c2ccc(NC(C)=O)cc2)cc1OC (stereo not drawn)	FBW7 activator 1.9
NC(=O)c1cc2cc(Cl)cc(Cl)c2oc1=Nc1ccccc1F	none
CCOc1ccc2cc(-c3ccccn3)c(=N)oc2c1	TEAD-YAP inh 59
CC(=O)c1ccc(NC(=O)C(C)Oc2cccc(C)c2)cc1 (stereo not drawn)	none
CC1(C)CC(N=Cc2c(O)c3ccccc3oc2=O)CC(C)(C)N1	none
COc1ccc(N(CC(=O)Nc2cccc(Br)c2)S(=O)(=O)c2ccccc2)c(OC)c1	none
